# Experimental data taken from PubChem BioAssay.
# “And” between values parts separate entries of the source, which are not always exact repeats. Identical values can stand only once. Values without a mark were called inactive. Inconclusive results are not listed. The source made the active and inactive calls.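 Rule for the calls, unless noted: active = GFP signal above the screen-wide mean plus 3 SD, that is over about 124.5% of the solvent control; inconclusive = no reading because the compound's own fluorescence disturbed strain identification; inactive = the rest.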 Peptide text beside a SMILES is read from it.
# Legend:
# [1] = modulators of AGP1-GFP expression in yeast TOR pathway, primary screen, cell-based, multiplex flow cytometry, S. cerevisiae (AID 1887); details: 3 h, at 10 µM, stronger effect = higher value;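 note: AGP1-GFP fusion strain of S. cerevisiae within a five-strain barcoded multiplex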
# [2] = target: Beta-2 adrenergic receptor (Homo sapiens) (UniProt P07550); test: beta2AR agonists driving receptor internalization, pilot screen, cell-based, FAP fluorogen, flow cytometry, validation set (AID 504459;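 active = percent response above 42, roughly 3 SD of non-fluorescent test compounds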;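 note: agonist-driven loss of surface beta2AR via internalization measured by FAP dye flow cytometry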); details: Am2.2-beta2AR cells, FAP surface receptor flow cytometry; at 10 µM; stronger effect = higher value
# [3] = modulators of MEP2-GFP levels in yeast, confirmation, S. cerevisiae, flow cytometry GFP, cherry picks (AID 2272;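 active = GFP response above 150% of the DMSO control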;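 note: ratio of well signal to plate DMSO mean so 100% equals DMSO level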); details: S. cerevisiae MEP2-GFP strain, 3 h, at 10 µM, stronger effect = higher value
# [4] = AGP1-GFP expression modulators, hit retest, confirmation, cell-based, flow cytometry, S. cerevisiae, cherry picks (AID 2273;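 active = GFP response above 150% of the DMSO level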;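 note: median GFP channel fluorescence over the whole cell population gate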); details: S. cerevisiae AGP1-GFP strain, 3 h, at 10 µM
# Sequence of Beta-2 adrenergic receptor (Homo sapiens) (P07550 whole entry, looked up): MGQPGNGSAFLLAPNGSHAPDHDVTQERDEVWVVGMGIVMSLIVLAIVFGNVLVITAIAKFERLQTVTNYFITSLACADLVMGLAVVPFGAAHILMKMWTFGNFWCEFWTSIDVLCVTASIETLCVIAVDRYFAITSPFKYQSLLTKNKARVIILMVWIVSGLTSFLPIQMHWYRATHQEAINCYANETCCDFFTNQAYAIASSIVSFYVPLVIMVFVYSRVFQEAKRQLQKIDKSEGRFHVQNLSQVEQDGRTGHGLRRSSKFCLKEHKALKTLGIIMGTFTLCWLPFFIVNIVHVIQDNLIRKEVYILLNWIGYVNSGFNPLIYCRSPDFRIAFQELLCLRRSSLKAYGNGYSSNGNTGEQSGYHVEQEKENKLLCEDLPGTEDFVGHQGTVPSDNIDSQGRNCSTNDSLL
smiles,measurement,setting,value
COc1ccc(Cc2nccc3cc(OC)c(OC)cc23)cc1OC,"GFP response, % of DMSO",[1],99.5%
same,response,[2],20.1%
CC(C)CC12CN3CCN(CC(C3)C1O)C2 (stereo unspecified),"GFP response, % of DMSO",[1],105%
same,response,[2],4.34%
CCNC(=S)N(C)CCc1cc2c(c(OC)c1C=C1C(=O)N(C)C(=O)N(C)C1=O)OCO2,"GFP response, % of DMSO",[1],96.1%
O=C1CC[C@@]2(O)[C@H]3Cc4ccc(O)c5c4[C@@]2(CCN3CC2CC2)[C@H]1O5,"GFP response, % of DMSO",[1],96.1%
same,response,[2],-8.64%
O=c1[nH]c2ccccc2n1CCCN1CCC(n2c(=O)[nH]c3cc(Cl)ccc32)CC1,"GFP response, % of DMSO",[1],101%
same,response,[2],2.71%
C[C@H]1CCC/C=C/C2C[C@H](O)CC2[C@H](O)/C=C/C(=O)O1 (stereo partly specified),"GFP response, % of DMSO",[1],102%
same,response,[2],28.3%
C[C@@H]1O[C@@H](O[C@H]2C[C@@H](O)[C@]3(CO)[C@H]4[C@H](O)C[C@]5(C)[C@@H](C6=CC(=O)OC6)CC[C@]5(O)[C@@H]4CC[C@]3(O)C2)[C@H](O)[C@H](O)[C@H]1O,"GFP response, % of DMSO",[1],116%
same,response,[2],-22.9%
COc1ccc2c(c1)CC1(CN2C)C(=O)NC(=O)N(CCc2ccccc2)C1=O (stereo unspecified),"GFP response, % of DMSO",[1],97.8%
same,response,[2],-3.63%
COc1ccc(C(=O)N2CCCC2=O)cc1,"GFP response, % of DMSO",[1],117%
same,response,[2],-0.27%
COC1=CC(=O)OC(/C=C/c2ccccc2)C1 (stereo unspecified),"GFP response, % of DMSO",[1],103%
CC(C)C[C@H](NC(=O)[C@@H]1CCCN1C(=O)[C@@H](N)Cc1ccc(O)cc1)C(=O)NCC(N)=O (H-YPLG-NH2),"GFP response, % of DMSO",[1],103%
Cc1cc(Cl)ccc1OCC(=O)O,"GFP response, % of DMSO",[1],103%
c1ccc(Cn2ccnc2)cc1,"GFP response, % of DMSO",[1],98.2%
[N-]=[N+]=NC1C[C@H](n2ccc(=O)[nH]c2=O)O[C@@H]1CO (stereo partly specified),"GFP response, % of DMSO",[1],104%
NCC1(c2ccc3c(c2)OCCO3)CCCC1,"GFP response, % of DMSO",[1],91.3%
CN[C@H]1C[C@H]2O[C@@](C)([C@H]1OC)n1c3ccccc3c3c4c(c5c6ccccc6n2c5c31)C(=O)NC4,"GFP response, % of DMSO",[1],90.8%
same,response,[2],12%
S=C1NCCN1,"GFP response, % of DMSO",[1],99.6%
C[N+]1(C)CCN(c2ccccc2)CC1,"GFP response, % of DMSO",[1],96.6%
NCCc1c[nH]c2ccc(F)cc12,"GFP response, % of DMSO",[1],100%
same,response,[2],1.11%
Cc1cc(Cl)ccc1OC(C)C(=O)O (stereo unspecified),"GFP response, % of DMSO",[1],87.3%
same,response,[2],-8.83%
C[C@H]1CCC[C@H](O)CCCCCc2cc(O)cc(O)c2C(=O)O1,"GFP response, % of DMSO",[1],105%
CN1C(=O)CN=C(c2ccc(Cl)cc2)c2cc(Cl)ccc21,"GFP response, % of DMSO",[1],92.2%
same,response,[2],-17.9%
Cc1ccc2c(c1)C1CN(C)CCC1N2C(=O)Nc1cccc(Cl)c1 (stereo unspecified),"GFP response, % of DMSO",[1],102%
CC(C)(C)NCC(O)c1cc(Cl)c(N)c(Cl)c1 (stereo unspecified),"GFP response, % of DMSO",[1],91.4%
C[N+]1(C)[C@@H]2CC(OC(=O)[C@H](CO)c3ccccc3)C[C@H]1[C@@H]1O[C@@H]12 (stereo partly specified),"GFP response, % of DMSO",[1],99.6% and 104%
same,response,[2],4.9% and -6.87%
CC(C)[C@H]1C(=O)N2CCC[C@H]2[C@]2(O)O[C@](NC(=O)[C@@H]3C=C4c5cccc6[nH]cc(c56)C[C@H]4N(C)C3)(C(C)C)C(=O)N12,"GFP response, % of DMSO",[1],118%
same,response,[2],-24.6%
COc1ccc(OC)c(C(O)C(C)N)c1 (stereo unspecified),"GFP response, % of DMSO",[1],98.3%
same,response,[2],-5.54%
CCN(CC)C(=O)N[C@H]1C[C@@H]2c3cccc4[nH]cc(c34)C[C@H]2N(C)C1,"GFP response, % of DMSO",[1],98.6%
same,response,[2],-25%
Cc1cccc(C)c1NC1=NCCCS1,"GFP response, % of DMSO",[1],91.8%
CN[C@H](C)[C@H](O)c1ccccc1,"GFP response, % of DMSO",[1],101%
same,response,[2],-9.17%
O=C(CCCN1CCC2(CC1)C(=O)NCN2c1ccccc1)c1ccc(F)cc1,"GFP response, % of DMSO",[1],113%
same,response,[2],-35.8%
CC[C@@H](CO)NC(=O)[C@@H]1C=C2c3cccc4c3c(cn4C)C[C@H]2N(C)C1,"GFP response, % of DMSO",[1],94.5%
CC(=O)C1=C(C)OC(N)=C(C(=O)OC(C)C)C12C(=O)Nc1ccccc12 (stereo unspecified),"GFP response, % of DMSO",[1],101%
CC(Cc1ccccc1)NCC(=O)Nc1cc(N(C)C)nc2ccccc12 (stereo unspecified),"GFP response, % of DMSO",[1],103%
O=C(O)CCCc1ccc(N(CCCl)CCCl)cc1,"GFP response, % of DMSO",[1],97.6%
Cc1ccc(/C=C2/C(=O)NC(=O)N(C)C2=O)cc1,"GFP response, % of DMSO",[1],93.6%
CC(=O)[C@H]1CC[C@H]2[C@@H]3CC[C@H]4C[C@H](O)CC[C@]4(C)[C@H]3C(=O)C[C@]12C,"GFP response, % of DMSO",[1],90.4%
CN(C)[C@@H]1C(=O)C(C(N)=O)=C(O)[C@@]2(O)C(=O)C3=C(O)c4c(O)cccc4[C@@](C)(O)[C@H]3[C@H](O)[C@@H]12,"GFP response, % of DMSO",[1],103%
O=C1NC(=O)N(CCc2ccc(F)cc2)C(=O)/C1=C/c1cccs1,GFP response vs DMSO,[3],94.4%
same,"GFP response, % of DMSO",[4],101%
CCN1C(=O)NC(=O)/C(=C\c2cn(CC(=O)N3CCCC3)c3ccccc23)C1=O,GFP response vs DMSO,[3],106%
same,"GFP response, % of DMSO",[4],102%
Fc1ccc(C(OCCN2CCCC2)c2ccc(Br)cc2)cc1 (stereo unspecified),response,[2],11.4%
CCN(CC)c1ccc(C=C2C(=O)NC(=S)NC2=O)cc1,GFP response vs DMSO,[3],95.2%
same,"GFP response, % of DMSO",[4],100%
CCN1CC2(COC(=O)c3ccccc3N)CCC(OC)C34C5CC6C(OC)CC(O)(C5C6OC)C(O)(C(OC)C23)C14 (stereo unspecified),response,[2],-0.45%
Cc1ccc(N2C(=O)NC(=O)/C(=C\c3cn(CC(=O)O)c4ccccc34)C2=O)cc1,GFP response vs DMSO,[3],100%
same,"GFP response, % of DMSO",[4],98.9%
CCNC(=O)[C@H]1O[C@@H](n2cnc3c(N)ncnc32)[C@H](O)[C@@H]1O,"GFP response, % of DMSO",[1],91.5%
same,response,[2],0.15%
CCN(CC)c1ccc(/C=C/[N+](=O)[O-])cc1,GFP response vs DMSO,[3],108%
same,"GFP response, % of DMSO",[4],96.7%
CC12CN3CC(C)(CN(C1)C3c1cccnc1)C2=O (stereo unspecified),response,[2],1.06%
CCCCn1c(=O)c(C(=O)Nc2ccsc2C(=O)OC)c(O)c2ccccc21,GFP response vs DMSO,[3],101%
same,"GFP response, % of DMSO",[4],102%
N#CC(C#N)=NNc1ccc(-n2ccc(C(F)(F)F)n2)cc1,GFP response vs DMSO,[3],114%
same,"GFP response, % of DMSO",[4],102%
Nc1ccc(N=Nc2ccccc2)cc1,GFP response vs DMSO,[3],103%
same,"GFP response, % of DMSO",[4],93.4%
O=c1oc2ccccc2c(O)c1[C@H]1c2ccc(O)cc2Oc2c1c(=O)oc1ccccc21,GFP response vs DMSO,[3],102%
same,"GFP response, % of DMSO",[4],90.4%
O=C1NC(=O)N(Cc2ccco2)C(=O)/C1=C\c1ccc(-c2ccc(F)cc2)o1,GFP response vs DMSO,[3],99.3%
same,"GFP response, % of DMSO",[4],100%
O=C1/C(=C\c2ccc(Cl)c(Cl)c2)N2CCC1CC2,GFP response vs DMSO,[3],92.6%
same,"GFP response, % of DMSO",[4],95.5%
O=C1C=Cc2ccccc2C1=O,response,[2],-20.4%
C=CC1CN2CCC1CC2[C@@H](OC(=O)c1ccc(OC)cc1)c1ccnc2ccccc12 (stereo partly specified),response,[2],1.66%
O=C1NC(=O)N(c2ccccc2)C(=O)/C1=C\c1ccc([N+](=O)[O-])o1,GFP response vs DMSO,[3],108%
same,"GFP response, % of DMSO",[4],104%
Cc1cc(C=C2C(=O)N(C)C(=S)N(C)C2=O)c(C)n1-c1ccncc1,GFP response vs DMSO,[3],113%
same,"GFP response, % of DMSO",[4],100%
N#CC(C#N)=Cc1ccc(N2CCCC2)cc1,GFP response vs DMSO,[3],112%
same,"GFP response, % of DMSO",[4],109%
CC(C)[C@@]1(NC(=O)[C@@H]2C[C@@H]3c4cccc5[nH]cc(c45)C[C@H]3N(C)C2)O[C@@]2(O)[C@@H]3CCCN3C(=O)[C@H](Cc3ccccc3)N2C1=O,response,[2],-14.6%
CCOC(=O)c1cncn1C(C)c1ccccc1 (stereo unspecified),"GFP response, % of DMSO",[1],95%
same,response,[2],-9.36%
Cc1cccn2c(NCC3CCCO3)c(C(C)C)nc12 (stereo unspecified),GFP response vs DMSO,[3],104%
same,"GFP response, % of DMSO",[4],105%
CCOC(=O)C(C)Oc1cc(C)cc2oc(=O)c3c(c12)CCCC3 (stereo unspecified),response,[2],1.66%
O=c1[nH]c(=S)n(-c2ccccc2)c(O)c1/C=N/N1CCOCC1,GFP response vs DMSO,[3],99%
same,"GFP response, % of DMSO",[4],99.8%
O=C1NC(=O)C(=Cc2ccc(Sc3ccccc3)o2)C(=O)N1,GFP response vs DMSO,[3],92%
same,"GFP response, % of DMSO",[4],83.6%
O=C1NC(=O)N(c2ccccc2)C(=O)/C1=C/c1ccc(Sc2ccccc2)o1,GFP response vs DMSO,[3],108%
same,"GFP response, % of DMSO",[4],91.7%
O=C(O)c1nn(Cc2ccc(Cl)cc2Cl)c2ccccc12,GFP response vs DMSO,[3],100%
same,"GFP response, % of DMSO",[4],99.2%
O=C1NC(=O)N(CCC2=CCCCC2)C(=O)/C1=C/c1cccs1,GFP response vs DMSO,[3],96.2%
same,"GFP response, % of DMSO",[4],84%
O=C1NC(=S)NC(=O)C1=Cc1ccc2c(c1)CCN2CCCCl,GFP response vs DMSO,[3],103%
same,"GFP response, % of DMSO",[4],87.8%
COc1ccc(N2C(=O)/C(=C/c3ccco3)C(=O)NC2=S)cc1,GFP response vs DMSO,[3],100%
same,"GFP response, % of DMSO",[4],100%
Nc1ccc2ccc3cccc[n+]3c2c1,GFP response vs DMSO,[3],257% (active)
same,"GFP response, % of DMSO",[4],110%
CN1C(=O)C(=Cc2ccc(Sc3ccccc3)o2)C(=O)N(C)C1=S,GFP response vs DMSO,[3],106%
same,"GFP response, % of DMSO",[4],99.3%
COc1cc(/C=C/C(=O)c2c(O)n(CCc3ccccc3)c(=O)[nH]c2=O)ccc1O,GFP response vs DMSO,[3],98.8%
same,"GFP response, % of DMSO",[4],102%
CCOC(=O)C1=C(C)OC(N)=C(C(=O)OCC)[C@@]12C(=O)N(CC(N)=O)c1ccccc12,response,[2],-10.5%
O=C1NC(=O)N(Cc2ccco2)C(=O)/C1=C/c1ccc(-c2cccc([N+](=O)[O-])c2)o1,GFP response vs DMSO,[3],94.7%
same,"GFP response, % of DMSO",[4],90.9%
CN1C(=O)NC(=O)/C(=C\C=C\c2ccccc2[N+](=O)[O-])C1=O,GFP response vs DMSO,[3],105%
same,"GFP response, % of DMSO",[4],108%
O=c1[nH]c(=O)n(Cc2ccc(F)cc2)c(O)c1C=NCCN1CCCCC1,GFP response vs DMSO,[3],101%
same,"GFP response, % of DMSO",[4],102%
O=C1NC(=O)N(CCc2ccc(F)cc2)C(=O)/C1=C/c1ccco1,GFP response vs DMSO,[3],94.4%
same,"GFP response, % of DMSO",[4],99.8%
